Compound activity deposited in PubChem by The Scripps Research Institute Molecular Screening Center.
DAGLB inhibitor = DAGLB lipase inhibitors, primary screen, biochemical, fluorescence, HTS. Diacylglycerol lipase-beta (Homo sapiens), Q8NCG7. HEK293T DAGLB membrane lysate, EnzChek fluorogenic substrate. inhibition, % at 5.17 µM. actives 0.059% (n = 340,000). AID 504411, 2011; in the data active = inhibition above about 34%
Target sequence (Q8NCG7 whole entry, looked up): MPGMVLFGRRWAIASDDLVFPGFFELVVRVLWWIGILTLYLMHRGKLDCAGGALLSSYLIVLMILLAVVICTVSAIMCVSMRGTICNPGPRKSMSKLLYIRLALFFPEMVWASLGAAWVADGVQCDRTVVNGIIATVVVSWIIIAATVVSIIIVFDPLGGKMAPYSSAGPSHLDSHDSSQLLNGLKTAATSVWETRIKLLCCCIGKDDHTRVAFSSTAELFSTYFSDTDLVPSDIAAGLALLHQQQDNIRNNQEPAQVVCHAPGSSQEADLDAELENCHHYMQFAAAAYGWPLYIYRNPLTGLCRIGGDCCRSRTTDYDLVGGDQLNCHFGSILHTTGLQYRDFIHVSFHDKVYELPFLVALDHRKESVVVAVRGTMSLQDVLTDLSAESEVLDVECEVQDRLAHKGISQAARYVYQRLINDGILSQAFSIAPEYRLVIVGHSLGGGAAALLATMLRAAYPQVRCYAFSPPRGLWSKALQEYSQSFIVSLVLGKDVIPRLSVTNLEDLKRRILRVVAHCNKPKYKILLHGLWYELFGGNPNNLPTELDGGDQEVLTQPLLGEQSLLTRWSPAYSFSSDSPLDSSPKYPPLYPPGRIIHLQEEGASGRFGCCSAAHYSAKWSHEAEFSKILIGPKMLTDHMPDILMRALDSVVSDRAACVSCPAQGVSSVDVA
PLCg1 inh = PLC-gamma1 enzyme inhibitors, primary screen, biochemical, fluorescence, purified enzyme; 1-phosphatidylinositol 4,5-bisphosphate phosphodiesterase gamma-1 (Homo sapiens), P19174; fluorogenic substrate; inhibition, % at 12.2 µM; actives 0.84% (n = 370,000); AID 720700, 2013; in the data active = inhibition above about 9.5%
HGIII-sPLA2 inh = human group III sPLA2 inhibitors, primary screen, biochemical, QFRET, BODIPY PC-A2 liposome substrate. Group 3 secretory phospholipase A2 (Homo sapiens), Q9NZ20. QFRET BODIPY PC-A2 liposome hydrolysis, fluorescence. inhibition, % at 12.2 µM. actives 0.56% (n = 370,000). AID 743126, 2013;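 active = inhibition above mean plus 3 SD of compounds lying within the high and low control bounds, cut at about 19% in these data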
PLC-beta3 inh = human PLC-beta3 inhibitors, primary screen, biochemical, fluorescence; 1-phosphatidylinositol 4,5-bisphosphate phosphodiesterase beta-3 (Homo sapiens), Q01970; Purified PLC-beta3, fluorogenic substrate; inhibition, % at 12.2 µM; actives 0.18% (n = 370,000); AID 720704, 2013; in the data active = inhibition above about 11%
Numbers stand for hits; n = inactive; x = no result shown. This is a sample that favours compounds with a hit; in the whole collection about 1.5% have one here.

SMILES	DAGLB inhibitor	PLCg1 inh	HGIII-sPLA2 inh	PLC-beta3 inh
NNc1ccc([N+](=O)[O-])c2[nH][nH]c(=O)c12	n	23	n	n
CC1CN(C(=O)c2cccc(S(=O)(=O)N3CCN(c4ccc(F)cc4)CC3)c2)CC(C)O1 (stereo not drawn)	n	n	n	n
Cc1ccccc1N1CCN(CCCN2C(=O)CC(=C(c3ccccc3)c3ccccc3)C2=O)CC1	n	n	n	n
CCCOc1ccc(C(=O)NNC(=S)NC(=O)c2cccs2)cc1	n	n	32	n
O=C(Nc1ccc(Oc2ccccc2)cc1)c1csc([C@@H]2O[C@H](CO)[C@H](O)[C@H](O)[C@H]2O)n1	x	9.7	n	n
CCN(CC)C(=O)CC[C@H]1CC[C@]2(CCCN(S(=O)(=O)C3CCCCC3)C2)O1	x	n	n	n
Cc1ccccc1NC(=S)N=Nc1c(O)n(C)c2ccc(S(=O)(=O)N3CCOCC3)cc12	n	n	n	n
COc1ccc2c(c1)OC[C@H]1[C@H]2N2C(=O)c3ccc(C)cc3NC(=O)[C@@]2(C)[C@H]1c1ccccc1	n	n	40	n
CCCCn1c(NS(=O)(=O)c2ccccc2)c(S(=O)(=O)c2ccc(C)cc2)c2nc3ccccc3nc21	n	17	27	n
CCCCC(=O)N1CCC(NS(=O)(=O)c2ccc3c(c2)CCN3C(C)=O)CC1	x	n	n	n
Cc1c(C(=O)NCc2n[nH]c(=S)n2-c2ccc(F)cc2)cccc1[N+](=O)[O-]	n	n	n	n
C#CCNC(=O)C[C@H]1C[C@@]2(C(=O)OC)C(=C[C@H](C(C)C)O[C@@H]2C2CC2)N(Cc2ccc3c(c2)OCO3)C1=O	x	n	n	n
O=C1c2cccc(OCc3ccc(F)cc3)c2CCN1Cc1ccc(F)cc1	n	11	n	n
C[C@H](O)[C@@H]1CN2CCc3c([nH]c4c(-c5ccccc5)cccc34)[C@@H]2C[C@@H]1N(C)CC1CCCCC1	x	n	n	n
COC(=O)c1ccc(Oc2nc(NC(C)C)nc(N(C)C)n2)cc1	n	n	n	15
Cc1cc(SCC(=O)N/N=C/c2ccc(O)c(O)c2O)c(C)cc1Br	n	n	32	n
CC(C)NCC(O)Cn1c2c(c3ccccc31)CCc1c-2cnn1-c1ccccc1 (stereo not drawn)	n	n	21	n
Cc1cccc(/C=N/NC(=O)Cc2ccc(Cl)cc2)c1O	n	n	n	n
CC(=O)OCCn1c(=O)c2cc3c(=O)n(CCOC(C)=O)c(=O)c3cc2c1=O	n	9.9	n	n
Cc1ccc(C(=O)NCc2ccco2)cc1S(=O)(=O)Nc1cccc(C)c1C	n	n	n	n
COC(=O)c1cccc(NC(=O)c2ccc[n+]([O-])c2)c1	n	11	n	n
O=C(NC(=S)Nc1ccc(N2CCOCC2)cc1)c1cccc([N+](=O)[O-])c1	n	n	n	n
O=C(CN1C(=O)CCC1=O)NC(=O)NC1CCCC1	n	n	n	n
Brc1ccc(OCCCCCN2CCOCC2)cc1	n	9.7	n	n
COC(=O)[C@H](CC(C)C)N(CCCc1cn(Cc2ccc(C)cc2)nn1)S(=O)(=O)c1ccccc1Br	x	n	n	n
SMILES	DAGLB inhibitor	PLCg1 inh	HGIII-sPLA2 inh	PLC-beta3 inh
COc1ccc(S(=O)(=O)N(C)C[C@H]2Oc3c(NC(=O)C4CCCCC4)cccc3C(=O)N([C@H](C)CO)C[C@@H]2C)cc1	n	9.6	n	n
Cc1cccc(N=NC(=S)NNc2cccc(C)c2)c1	n	n	27	n
NC(=O)c1ccc(N=C2C(=O)Nc3ccc([N+](=O)[O-])cc32)cc1	n	11	n	n
Cc1ccc2c(c1)N(S(=O)(=O)c1ccc(CN3C(=O)c4cccnc4C3=O)s1)CCO2	n	12	n	n
COc1ccc(CCN(Cc2cccs2)S(=O)(=O)c2ccc(F)cc2)cc1OC	x	n	n	n
CC(NCc1ccco1)C(=O)N1CCCC1 (stereo not drawn)	x	n	n	n
O=S(=O)(c1ccccc1)n1c(CN2CCOCC2)nc2ccccc21	x	n	n	n
Cc1ccn2c(=O)c(C(=O)NCCCN3CCCC3=O)c(O)nc2c1	n	n	n	n
O=C(OCC12CC3CC(CC(C3)C1)C2)c1ccc(NCc2cc(O)ccc2O)cc1	n	n	29	n
Cc1ccc(Nc2nc(Cl)nc(NC3CCCCC3)n2)cc1	n	n	n	n
CCC(C)[C@H](NC(=O)N1CCn2c1nc1ccccc12)C(=O)NCCc1ccccc1 (stereo partly drawn)	n	9.9	n	n
Cc1ccccc1NC(=O)[C@@H]1CCCN1S(=O)(=O)c1cccc2cccnc12	x	n	n	n
CC(=O)[C@@]1(O)CC[C@H]2[C@@H]3CCC4=CC(=O)CC[C@]4(C)[C@H]3[C@@H](O)C[C@@]21C	n	11	n	n
CCOC1OC(=O)C(Cl)=C1Nc1ccc(C)cc1C (stereo not drawn)	n	n	n	n
Cc1cc(N2CCN(CC(C)(C)O)C[C@@H]2C)ccc1N1CCN(Cc2ccccc2)[C@H](C)C1	x	n	n	n
Cc1ccc(C2/C(=C(\O)c3c(C)nc4c(C)cccn34)C(=O)C(=O)N2CCN(C)C)o1 (stereo not drawn)	n	n	n	n
O=C(N/C(=C\c1ccc(Cl)cc1)C(=O)N1CCOCC1)c1ccc([N+](=O)[O-])cc1	n	15	n	n
CCCOc1ccc(C(=O)NNC(=S)NC(=O)c2ccccc2)cc1	n	n	20	n
CCCC[C@@H]1CNCCN1CCc1cc(C(F)(F)F)cc(C(F)(F)F)c1	n	n	n	n
CCOc1cc(N2CCOCC2)c(OCC)cc1NC(=O)CN1CCc2ccccc2C1	n	n	n	11
COc1ccc(OCc2n[nH]c(=S)n2-c2ccc(C)cc2)cc1	n	n	n	n
CCc1c2c3n4c1CCC[C@@H]4C[C@@H]3O[Si](C(C)C)(C(C)C)OC(C)C2=O (stereo partly drawn)	x	n	n	n
COc1ccc(Cl)cc1NC(=O)C/C(C)=N/NC(=O)c1ccccc1[N+](=O)[O-]	n	n	n	n
Cc1cc(C)cc(N(CC(=O)NC2CCC(C)CC2)S(=O)(=O)c2ccc(Cl)s2)c1 (stereo not drawn)	x	n	n	n
C[C@H](CO)N1C[C@H](C)[C@@H](CN(C)CC2CCCCC2)Oc2c(NS(=O)(=O)c3ccccc3)cccc2C1=O	n	n	n	11
SMILES	DAGLB inhibitor	PLCg1 inh	HGIII-sPLA2 inh	PLC-beta3 inh
O=C(O)CCCCCn1c(SCC(=O)c2ccc(O)c(O)c2)nc2ccsc2c1=O	n	11	n	n
COc1ccc(OC)c(C(c2nnnn2CCc2ccccc2)N2CCN(c3ccccc3)CC2)c1 (stereo not drawn)	n	11	n	n
O=C(CSc1nnnn1-c1ccccc1)Nc1ccc(N2CCOCC2)cc1	n	n	n	n
CC1(C)CC(=O)C=C(Nc2ccccc2NC(=O)c2cc(Cl)ccc2F)C1	x	n	n	n
COc1cc2c(cc1OC)C(c1cccs1)N(C(=O)c1cccnc1)CC2 (stereo not drawn)	n	9.9	n	n
CNC[C@H](CC1CCCCC1)NC[C@H](Cc1ccccc1)NCCC12CC3CC(CC(C3)C1)C2	n	10.0	n	n
Cc1ccc2c(c1)N(CCCC(=O)N(C)Cc1ccccc1F)C(=O)CO2	x	n	n	n
O=C(Nc1ccc2c(c1)OCCO2)C1CCN(C(=O)c2ccc(Br)cc2)CC1	n	n	n	n
